Only some compounds are listed: those with a hit (about 4.9% of all), similar ones and a draw of the others.
MPTP block = mitochondrial permeability transition pore inhibitors, primary screen, biochemical, isolated mouse mitochondria, absorbance. Ca2+ swelling absorbance, 30 min. inhibition, % at 10 µM. 360,000 compounds, 1.4% hits. AID 602449, 2012;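 active means inhibition of 50% or more, scaled per plate between neutral and stimulator controls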;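 further: 0% = DMSO wells given calcium and 100% = 1 mM EGTA wells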
dFosB activator = activators of delta FosB homodimer, primary screen, biochemical, fluorescence polarization, TAMRA-CDK5 oligo, single point; Protein FosB (Mus musculus), P13346; purified delta FosB; percent of positive-control signal above neutral wells; activation, % at 25 µM; 340,000 compounds, 0.99% hits;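 active means mean activation above about 17%, with every replicate also reaching it, limit read from the data, passing the limit was not always enough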
Target sequence (P13346 whole entry, looked up): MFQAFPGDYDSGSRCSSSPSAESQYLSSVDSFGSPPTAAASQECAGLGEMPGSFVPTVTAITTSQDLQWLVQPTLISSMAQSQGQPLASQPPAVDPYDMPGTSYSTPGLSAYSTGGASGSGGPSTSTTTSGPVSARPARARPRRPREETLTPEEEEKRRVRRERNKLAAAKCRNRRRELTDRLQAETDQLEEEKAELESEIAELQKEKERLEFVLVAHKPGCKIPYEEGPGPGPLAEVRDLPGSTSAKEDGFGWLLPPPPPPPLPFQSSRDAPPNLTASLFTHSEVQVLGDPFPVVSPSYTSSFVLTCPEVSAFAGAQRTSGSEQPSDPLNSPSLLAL
HSF1 inhib = HSF1 inhibitors in luciferase reporter cells, primary screen, cell-based, NIH3T3, luminescence. NIH3T3-HGL HSE-luciferase, MG132-induced, luminescence 8 h; hits give low values. activity change, negative = inhibition, % at 7.5 µM (by protocol). 300,000 compounds, 0.77% hits. AID 2098, 2009;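 active means more than half of replicate wells show activity change below -50%, luminescence cut by over half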;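 further: luciferase reports HSF-1 transcriptional activity via heat shock element; 0% = median of DMSO wells and -100% = zero luminescence signal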
Platelet DG rel = inhibitors of platelet dense granule secretion, primary screen, cell-based, MLPCN, human platelets | human platelet-rich plasma, SFLLRN dense granule ATP release, luminescence | inhibition, %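 (compounds screened at 7.5 µM in platelet-rich plasma)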 | 300,000 compounds, 0.22% hits;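 active means mean replicate score, as percent of positive control, at or above 50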
HSP90 inh = HSP90 inhibitors, primary screen, cell lysate, luminescence | Rabbit reticulocyte lysate, luciferase refolding luminescence, 3 h | inhibition, % at 5.6 µM | 290,000 compounds, 0.91% hits | AID 1789, 2009;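 active means inhibition above the screen-wide mean plus 3 SD, computed separately per campaign, cut at about 16% in these data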;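 further: 0% = DMSO wells and 100% = 60 µM geldanamycin wells; inhibitors lower the luminescence because luciferase stays unfolded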
HSF1 activator = HSF-1 activators, primary screen, NIH3T3-HGL cells, MG132 stress, luminescence, single point; activation, % at 9 µM; NIH3T3-HGL HSF-1 luciferase reporter, 8 h; 100% = twice DMSO control signal; 300,000 compounds, 1.7% hits;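 active means mean replicate activation of at least 50% with a set share of replicates each reaching 50%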;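 further: 0% = median of the neutral control wells and 100% = twice that signal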
Starred values were filed as active, the others as inactive; u = inconclusive; x = no result shown.

SMILES | MPTP block | dFosB activator | HSF1 inhib | Platelet DG rel | HSP90 inh | HSF1 activator
Cc1ccc2nc(-c3ccc4c(c3)NC(=O)CO4)cn2c1 | 2 | -6 | 33 | -1 | 2 | 64*
O=C(Nc1ccn(CCOC(=O)c2ccccc2)c(=O)n1)c1ccccc1 | -1 | x | x | x | x | x
COC(=O)c1cc(COc2ccc3oc(C)c(C(=O)OC(C)C)c3c2)c(C)o1 | 3 | 0 | -80* | 1 | -1 | -83
CC(=O)N/C(=N\c1nc(C)cc(C)n1)Nc1ccc2ccccc2c1 | 4 | -7 | -51* | 16 | 13 | -56
O=C(c1ccc(NS(=O)(=O)c2cccc(F)c2)cc1)N1CCCC1 | 0 | 3 | -2 | 1 | -2 | -13
CC1=C(Sc2ccccn2)C(=O)NC(C)(C)C1 | -1 | -3 | -9 | -3 | -1 | -9
CCN(C(=O)CSc1ncccc1C(=O)Oc1cccc([N+](=O)[O-])c1)c1cccc(C)c1 | 1 | -5 | 29 | 2 | -6 | 60*
COc1ccc(NS(=O)(=O)c2ccc(-c3ccccn3)s2)cc1 | 40 | x | -87* | 3 | x | -90
CCSc1nnc(NC(=O)c2ccccn2)s1 | 1 | -9 | 43 | 1 | 13 | u
COCCCN(C(=O)Nc1ccc(C)c(C)c1)C(C)c1ccccn1 (stereo not given) | 0 | 2 | -7 | 9 | 0 | -10
CC(C)(C)c1ccc(C(=O)c2c[nH]c(C(=O)NCCc3ccccn3)c2)cc1 | -3 | 1 | 0 | 1 | 16* | -6
COc1ccc(CCNC(=S)Nc2ccc(C(C)C)cc2)cc1 | 37 | -6 | -1 | 0 | -4 | 3
CC(=O)c1sc(NCc2ccc(C)cc2)nc1C | 0 | -5 | 49 | 5 | -1 | 65*
CCOc1ccc(-c2cncc3nccn23)cc1 | -1 | x | x | x | x | x
Cc1[nH]c2ccccc2c1CN1CCN(c2ccccn2)CC1 | 0 | -8 | 52 | -8 | 3 | 81*
CCN(CC)c1ccc(/C=N/NC(=O)Cc2nnc(NC(=O)Nc3ccccc3)s2)cc1 | 8 | 25* | -8 | -7 | -2 | 7
CCN(CCn1cccn1)C(=O)c1cc(COc2cc(C)ccc2C)on1 | 0 | -9 | 20 | -1 | -2 | 59*
O=C(CSc1nc2ccc(Cl)cc2[nH]1)NCc1ccco1 | 1 | -10 | -1 | -2 | -3 | 30
COc1ccc(OC)c(-n2nnnc2SCC(=O)NCc2ccc3c(c2)OCO3)c1 | 0 | 0 | -72* | 22 | -2 | -77
CNC(=O)C1C(=S)NC(N)=C(C#N)C1c1ccccc1 (stereo not given) | -4 | -7 | -72* | -2 | 2 | -75
CN(C)CCN(C(=O)c1ccc(S(=O)(=O)N(C)c2ccccc2)cc1)c1nc2cc3c(cc2s1)OCO3 | 0 | 13 | 3 | 7 | 0 | 20
O=C(CSCc1ccco1)c1cccs1 | 0 | 0 | 17 | 85* | -3 | 15
COc1cccc(NC(=O)N2CCCC2C(=O)NC(C)C)c1 (stereo not given) | 2 | -4 | -63* | -4 | 3 | -70
COc1ccccc1-c1cc(C(F)(F)F)nc(S(=O)(=O)CCCC(=O)NCc2ccc(F)cc2)n1 | -1 | -13 | -80* | 14 | 2 | -80
CCN1CCN(Cc2ccc(NC(=O)Nc3ccc(OC)cc3)cc2)CC1 | -3 | 3 | -1 | -3 | -3 | 15
COc1ccc(NS(=O)(=O)c2cc(C(=O)N3CCC3)ccc2C)cc1 | -1 | -2 | x | x | x | x

Screening results deposited in PubChem BioAssay by several laboratories.
